Records with an inconclusive call do not appear. Active and inactive are the calls of the source. The call rests on the fitted dose curve; in most records, active means well fitted activation curve with a large enough effect; inconclusive means small, poorly fitted or top-dose-only effect; inactive means no such curve, though single readings can be large or run the other way.
The molecules below were run against Rap guanine nucleotide exchange factor 4 (Homo sapiens) (UniProt Q8WZA2) (assay: Confirmatory qHTS for agonist of cAMP-regulated guanine nucleotide exchange factor 4 (EPAC2) (AID 1645884;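 further: nucleotide exchange releases bodipy-GDP from Rap1 and this lowers its fluorescence; nearly all actives have a fitted effect of over 65% in size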)). Settings: EPAC2 GEF activity, Rap1B-BODIPY-GDP fluorescence; series mostly up to 154 µM.
On the % scale 0 is the no-effect control and ±100 the full control effect.

Rap guanine nucleotide exchange factor 4 (Homo sapiens), sequence (Q8WZA2 whole entry, looked up): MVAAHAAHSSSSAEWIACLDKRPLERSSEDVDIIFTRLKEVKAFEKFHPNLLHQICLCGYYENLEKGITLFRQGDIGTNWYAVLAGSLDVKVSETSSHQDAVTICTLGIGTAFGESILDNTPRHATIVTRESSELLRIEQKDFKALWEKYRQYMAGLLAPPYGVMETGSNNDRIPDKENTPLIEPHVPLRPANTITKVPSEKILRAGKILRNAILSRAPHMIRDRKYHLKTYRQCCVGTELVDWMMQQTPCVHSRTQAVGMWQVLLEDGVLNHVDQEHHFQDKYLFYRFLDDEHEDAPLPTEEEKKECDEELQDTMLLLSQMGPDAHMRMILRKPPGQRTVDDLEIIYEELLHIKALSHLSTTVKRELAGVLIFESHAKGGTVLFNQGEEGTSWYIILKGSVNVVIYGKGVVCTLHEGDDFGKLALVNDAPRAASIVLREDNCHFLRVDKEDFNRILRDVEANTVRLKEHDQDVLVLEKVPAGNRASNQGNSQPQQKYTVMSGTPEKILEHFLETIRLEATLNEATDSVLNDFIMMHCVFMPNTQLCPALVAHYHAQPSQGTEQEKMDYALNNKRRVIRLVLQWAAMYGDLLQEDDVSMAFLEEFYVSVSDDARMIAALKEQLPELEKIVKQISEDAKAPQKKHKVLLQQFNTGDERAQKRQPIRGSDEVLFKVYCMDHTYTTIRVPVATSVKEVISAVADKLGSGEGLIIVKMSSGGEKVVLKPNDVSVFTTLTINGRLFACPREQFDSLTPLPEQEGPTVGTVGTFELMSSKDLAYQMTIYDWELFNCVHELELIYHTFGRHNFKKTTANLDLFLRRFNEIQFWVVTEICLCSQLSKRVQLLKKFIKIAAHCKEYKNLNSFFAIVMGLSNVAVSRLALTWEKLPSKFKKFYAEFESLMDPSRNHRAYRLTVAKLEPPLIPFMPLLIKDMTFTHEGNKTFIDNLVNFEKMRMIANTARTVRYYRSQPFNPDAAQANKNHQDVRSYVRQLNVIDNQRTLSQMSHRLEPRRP

Potency, inactive:
ON=C(c1ccccc1)c1ccc2c3c(cccc13)CC2
Cc1cc(/C=C2\C(=N)N3N=C(c4ccco4)SC3=NC2=O)c(C)n1Cc1ccccc1
Oc1cccc(C=Nc2cccc3ccccc23)c1O
COc1ccc(Cl)cc1NC(=O)CN(C)C(=O)c1cc(-c2ccncc2)nc2ccccc12
S=c1[nH]nc(-c2cc(-c3ccccc3)n[nH]2)n1/N=C/c1cccc(Cl)c1
COc1cc2c(cc1OC)C(c1cccs1)N(C(=O)C(C)C)CC2 (configuration not stated)
Cc1ccc(C)c(OC(C)C(=O)Nc2ccc(S(=O)(=O)Nc3nccs3)cc2)c1 (configuration not stated)
Cc1ccc(C(=O)c2cn(Cc3cccc(C)c3)c3nc(C)ccc3c2=O)cc1
O=C(COC(=O)C1(c2ccc(Cl)cc2)CCCC1)NCc1ccco1
Cn1c(SCC(=O)c2cc(Cl)c(Cl)s2)nnc1-c1ccco1
Oc1ccc(-c2nc(-c3ccc(O)c(O)c3)cs2)cc1
CCN(CCCNC(=O)c1cc2cc3ccc(OC)cc3nc2s1)c1cccc(C)c1
O=C(Nc1cccc(F)c1)c1ccc(-c2cccnc2)c2ccoc12
O=c1[nH]cc(N=Cc2cc(Cl)cc(Cl)c2O)c(=O)[nH]1
COc1ccc(CC(=O)NCc2ccc3c(c2)CCN3C(=O)c2ccc(Cl)cc2)cc1OC
Cc1ccc(Nc2c(-c3ccccn3)nc3cccc(C)n23)cc1
CC(C)c1ccc(/C=C/C(=O)Nc2ccc(CN3CCOCC3)cc2)cc1
CCN(C(=O)Cn1c(C(=O)OC)cc2sccc21)c1cccc(C)c1
Cc1ccc(/C=C(\C#N)C(=O)Nc2cccc3ncccc23)o1

activation, inactive:
Nc1ccc2ccc(O)cc2c1 14.1% [at 17.1 µM, percent relative to cAMP agonist control]
O=C1CSC(c2cccc(Cl)c2Cl)N1c1ccccn1 (configuration not stated) 6.45% [at 17.1 µM, percent relative to cAMP agonist control]
COCCCNC(=O)C[C@@H]1C[C@@]2(C(=O)OC)CCCCC=C2N(Cc2cccc3ccccc23)C1=O 3.32% [at 17.1 µM, percent relative to cAMP agonist control]
COc1cc2c(cc1OC)C(COc1cc(C)cc(C)c1)N(C(C)=O)CC2 (configuration not stated) -1.36% [at 17.1 µM, percent relative to cAMP agonist control]
CC(C)Cc1ccc(CN2C(C(C)C)C(=O)N(Cc3cn(CCC4OCCO4)nn3)CCS2(=O)=O)cc1 (configuration not stated) 4.64% [at 17.1 µM, percent relative to cAMP agonist control]
O=C1/C(=C/c2cccs2)COc2ccccc21 1.85% [at 17.1 µM, percent relative to cAMP agonist control]
N#C/C(=C/C1=C(N2CCOCC2)C(=C/c2cccc([N+](=O)[O-])c2)/CC1)C(=O)Nc1ccccc1F 1.67% [at 17.1 µM, percent relative to cAMP agonist control]
CC1=NN(c2ccc(C)c(C)c2)C(=O)C1C(c1cccc(O)c1)C1C(=O)N(c2ccc(C)c(C)c2)N=C1C (configuration not stated) 7.48% [at 17.1 µM, percent relative to cAMP agonist control]
O=S(=O)(Nc1nc2ccc(Cl)cc2s1)c1cccs1 0% [at 17.1 µM, percent relative to cAMP agonist control]
COc1ccc(NC(=O)CN2CCN(c3c(C)cc(C)cc3C)CC2)cc1 7.83% [at 17.1 µM, percent relative to cAMP agonist control]
O=C(OCC1OC(n2ncc(=O)[nH]c2=O)C(OC(=O)c2ccccc2)C1OC(=O)c1ccccc1)c1ccccc1 (configuration not stated) 0.888% [at 17.1 µM, percent relative to cAMP agonist control]
O=c1cc(-c2ccccc2)[nH]n1-c1nc2ccccc2s1 11.1% [at 17.1 µM, percent relative to cAMP agonist control]
CCc1ccc2c(c1)NC(=O)C2(C)Cc1ccc(Cl)s1 (configuration not stated) 0.147% [at 17.1 µM, percent relative to cAMP agonist control]

— PubChem BioAssay (NCATS)
